{"source": "PubChem BioAssay (NCI)", "note": "This is part of a sample that, as a whole, favours compounds with a hit. Of some 83,000 tested, about 20% had one in any assay.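 Percent growth is the endpoint: 0 to 100 indicates growth inhibition (40 means 60% inhibition), 0 means no net growth, and negative values indicate cell death.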 Values without a mark were called inactive. The source made the active and inactive calls. The calls were made as follows: active = growth percent below 10; inactive = the rest."}
{"tested_on": "DU-145 prostate", "test": "NCI-60 one-dose screen, 48 h (100 = growth as untreated, 0 = no growth, -100 = all killed)", "conditions": "10 µM unless noted"}
{"compound": "Cc1cc(C)nc(SC2=C(Nc3cc(Cl)ccc3O)C(=O)N(Cc3ccccc3)C2=O)n1", "growth": "95.8% [30 µM]"}
{"compound": "CCN(CC)c1ccc(/C=N\\NC(=O)/C=C/C=C/c2ccc3c(c2)OCO3)c(O)c1", "growth": "53.2%"}
{"compound": "N#Cc1cnn(-c2nc3c(Cl)cccc3s2)c1N", "growth": "96%"}
{"compound": "COc1ccc(S(=O)(=O)N2CC3(COC3)C2)cc1NC(=O)c1[nH]c(C)c2c1CCCCC2=O", "growth": "79.6%"}
{"compound": "Cn1cc(C(=O)c2nc(-c3c[nH]c4ccc(F)cc34)no2)c2cc(F)ccc21", "growth": "101%"}
{"compound": "O=C1C=C(OCC=C(Cl)Cl)C(=O)c2ccccc21", "growth": "77.4%"}
{"compound": "Cc1cc(C)nc(SC2=C(Nc3cccc(Cl)c3)C(=O)N(Cc3ccccc3)C2=O)n1", "growth": "79.6% [30 µM]"}
{"compound": "O=c1cc(CSc2nnc(-c3ccc(F)cc3)o2)c2ccc3ccccc3c2o1", "growth": "107%"}
{"compound": "CCCn1c(=O)[nH]c(N)c([C@H]2c3ccccc3Oc3[nH]c(=O)n(CCC)c(=O)c32)c1=O", "growth": "75.1%"}
{"compound": "O=C(CCN1C(=O)/C(=C/c2ccc(Cl)cc2)SC1=S)NCCCN1CCOCC1", "growth": "106%"}
{"compound": "Cc1nc2ccccc2n1C(=O)C[C@@H]1NC(=S)NC1=O", "growth": "109%"}
{"compound": "O=C(N=Nc1c(O)[nH]c2ccc(Br)cc12)c1cc(-c2ccccc2)on1", "growth": "110%"}
{"compound": "C=C(C)C(=O)Nc1ccc(NC(C)C)cc1", "growth": "133%"}
{"compound": "CC(O)CN1CC(O)=C(c2nc3ccccc3s2)C1=N", "note": "(centres undefined)", "growth": "115%"}
{"compound": "O=c1c2c3c(sc2nc(N/N=C/c2cn(-c4ccccc4)nc2-c2ccc(Cl)cc2)n1Cc1ccccc1)CCCC3", "growth": "116%"}
{"compound": "COc1cccc(-c2nn(C(C)(C)C)cc2-c2ccnc(NCCCNS(=O)(=O)c3ccc(C)cc3)c2)c1", "growth": "107%"}
{"compound": "CSc1nc(Nc2cccc(NC(=O)CCl)c2)c(C#N)c(-c2cccc([N+](=O)[O-])c2)n1", "growth": "13.4%"}
{"compound": "CSc1nc(Nc2cccc(NC(=O)/C(C#N)=C/c3c(Cl)cccc3Cl)c2)c(C#N)c(-c2cccc([N+](=O)[O-])c2)n1", "growth": "58%"}
{"compound": "COc1ccc(-c2nc3ccc(-c4nc5ccc(N6CCN(c7ccccc7)CC6)cc5[nH]4)cc3[nH]2)cc1OC", "growth": "-42.4% (active)"}
{"compound": "COc1ccc(CCNc2nc3c(c(=O)n(Cc4ccc(Br)cc4)c(=O)n3C)n2C)cc1OC", "growth": "107%"}
{"compound": "C=CCSSc1ncnc2c1ncn2C1OC(CO)C(O)C1O", "note": "(centres undefined)", "growth": "35.2%"}
{"compound": "Cc1ccc(NC(=O)C2CCC(CN3CCN(C)CC3)CC2)cc1Nc1nccc(-c2cccnc2)n1", "note": "(centres undefined)", "growth": "100%"}
{"compound": "COc1cc(/C=C/c2cc(O)c3cc(C(C)=O)c(=O)oc3c2)cc2c1O[C@]1(C)CC[C@@H](O)C(C)(C)[C@H]1C2", "growth": "53.4%"}
{"compound": "C=CC(=O)Nc1cccc(Nc2nc(SC)nc(-c3cccc([N+](=O)[O-])c3)c2C#N)c1", "growth": "30%"}
{"compound": "N#C/C(=C\\c1ccc(-c2cc(C(F)(F)F)ccc2Cl)o1)c1nc(-c2ccco2)cs1", "growth": "108%"}
{"compound": "COCCNc1ccc2c3c(cccc13)C(=O)N(CCN(C)C)C2=O", "growth": "27.7%"}
{"compound": "C=CC(=O)Nc1cccc(-c2nc(SC)nc(NCc3ccccc3)c2C#N)c1", "growth": "60.8%"}
{"compound": "COC(=O)c1cccc(NC(=O)c2ccc(-c3cccc(N)c3)o2)c1", "growth": "110%"}
{"compound": "N#Cc1c(-c2ccc(Cl)cc2)nc(N=Nc2c(O)[nH]c3ccc(Cl)cc23)nc1N1CCOCC1", "growth": "103%"}
{"compound": "N#CN1CCC[C@H]1C(=O)N1CCc2c(-c3[nH]nc4ncccc34)cccc21", "growth": "0.94% (active)"}
{"tested_on": "K-562 leukemia", "test": "NCI-60 one-dose screen, 48 h (100 = growth as untreated, 0 = no growth, -100 = all killed)", "conditions": "10 µM unless noted"}
{"compound": "Nc1ccc(S(=O)(=O)O)c2ccc(N=Nc3ccc(N=Nc4ccc(S(=O)(=O)O)cc4)c4ccccc34)c(O)c12", "growth": "106%"}
{"compound": "CSc1ccc(-c2n[nH]nc2-c2cc3ccccc3s2)cc1", "growth": "15.1%"}
{"compound": "COc1ccc(C(=O)COc2ccc(/C=C3\\COc4ccc(OC)cc4C3=O)cc2)cc1", "growth": "33.7%"}
{"compound": "COc1cc(C=Nc2oc(-c3ccccc3)c(-c3ccccc3)c2C#N)cc(CN2CCCCC2)c1O", "growth": "102%"}
{"compound": "O=C1CC[C@H](c2ccc(O)c3c2C(=O)[C@@H]2O[C@@H]2C3=O)c2cccc(O)c21", "growth": "0.986% (active)"}
{"compound": "C#CC(F)(F)[C@]1(O)CC[C@H]2[C@@H]3CCC4=CC(=O)CCC4=C3[C@@H](c3ccc(C(C)=O)cc3)C[C@@]21C", "growth": "61.4%"}
{"compound": "O=C(Cc1ccccc1Nc1c(Cl)cccc1Cl)NN1C(=O)/C(=C/c2ccc(Br)cc2)SC1=S", "growth": "100%"}
{"compound": "Cc1nn(-c2cc(=O)[nH]c3ccccc23)c(N)c1C#N", "growth": "105%"}
{"compound": "CCn1c(Cc2ccccc2Nc2c(Cl)cccc2Cl)nnc1SCC(=O)NN1C(=O)/C(=C/c2cc(OC)c(O)c(OC)c2)SC1=S", "growth": "19.4%"}
{"compound": "Cc1cc(C)nc(SC2=C(Nc3cc(Cl)ccc3O)C(=O)N(Cc3ccccc3)C2=O)n1", "growth": "58.5% [30 µM]"}
{"compound": "CCN(CC)c1ccc(/C=N\\NC(=O)/C=C/C=C/c2ccc3c(c2)OCO3)c(O)c1", "growth": "17.6%"}
{"compound": "N#Cc1cnn(-c2nc3c(Cl)cccc3s2)c1N", "growth": "92.8%"}
{"compound": "COc1ccc(S(=O)(=O)N2CC3(COC3)C2)cc1NC(=O)c1[nH]c(C)c2c1CCCCC2=O", "growth": "45.1%"}
{"compound": "Cn1cc(C(=O)c2nc(-c3c[nH]c4ccc(F)cc34)no2)c2cc(F)ccc21", "growth": "66.1%"}
{"compound": "O=C1C=C(OCC=C(Cl)Cl)C(=O)c2ccccc21", "growth": "80%"}
{"compound": "Cc1cc(C)nc(SC2=C(Nc3cccc(Cl)c3)C(=O)N(Cc3ccccc3)C2=O)n1", "growth": "51.8% [30 µM]"}
{"compound": "O=c1cc(CSc2nnc(-c3ccc(F)cc3)o2)c2ccc3ccccc3c2o1", "growth": "93.9%"}
{"compound": "CCCn1c(=O)[nH]c(N)c([C@H]2c3ccccc3Oc3[nH]c(=O)n(CCC)c(=O)c32)c1=O", "growth": "52.6%"}
{"compound": "O=C(CCN1C(=O)/C(=C/c2ccc(Cl)cc2)SC1=S)NCCCN1CCOCC1", "growth": "97.8%"}
{"compound": "Cc1nc2ccccc2n1C(=O)C[C@@H]1NC(=S)NC1=O", "growth": "107%"}
{"compound": "O=C(N=Nc1c(O)[nH]c2ccc(Br)cc12)c1cc(-c2ccccc2)on1", "growth": "109%"}
{"compound": "C=C(C)C(=O)Nc1ccc(NC(C)C)cc1", "growth": "134%"}
{"compound": "CC(O)CN1CC(O)=C(c2nc3ccccc3s2)C1=N", "note": "(centres undefined)", "growth": "105%"}
{"compound": "O=c1c2c3c(sc2nc(N/N=C/c2cn(-c4ccccc4)nc2-c2ccc(Cl)cc2)n1Cc1ccccc1)CCCC3", "growth": "3.49% (active)"}
{"compound": "COc1cccc(-c2nn(C(C)(C)C)cc2-c2ccnc(NCCCNS(=O)(=O)c3ccc(C)cc3)c2)c1", "growth": "101%"}
{"compound": "CSc1nc(Nc2cccc(NC(=O)CCl)c2)c(C#N)c(-c2cccc([N+](=O)[O-])c2)n1", "growth": "5.6% (active)"}
{"compound": "CSc1nc(Nc2cccc(NC(=O)/C(C#N)=C/c3c(Cl)cccc3Cl)c2)c(C#N)c(-c2cccc([N+](=O)[O-])c2)n1", "growth": "20.4%"}
{"compound": "COc1ccc(-c2nc3ccc(-c4nc5ccc(N6CCN(c7ccccc7)CC6)cc5[nH]4)cc3[nH]2)cc1OC", "growth": "-31.7% (active)"}
{"compound": "COc1ccc(CCNc2nc3c(c(=O)n(Cc4ccc(Br)cc4)c(=O)n3C)n2C)cc1OC", "growth": "69.8%"}
{"compound": "C=CCSSc1ncnc2c1ncn2C1OC(CO)C(O)C1O", "note": "(centres undefined)", "growth": "40%"}
{"compound": "Cc1ccc(NC(=O)C2CCC(CN3CCN(C)CC3)CC2)cc1Nc1nccc(-c2cccnc2)n1", "note": "(centres undefined)", "growth": "58.3%"}
{"compound": "COc1cc(/C=C/c2cc(O)c3cc(C(C)=O)c(=O)oc3c2)cc2c1O[C@]1(C)CC[C@@H](O)C(C)(C)[C@H]1C2", "growth": "17.2%"}
{"compound": "C=CC(=O)Nc1cccc(Nc2nc(SC)nc(-c3cccc([N+](=O)[O-])c3)c2C#N)c1", "growth": "46.5%"}
{"compound": "N#C/C(=C\\c1ccc(-c2cc(C(F)(F)F)ccc2Cl)o1)c1nc(-c2ccco2)cs1", "growth": "89.3%"}
{"compound": "COCCNc1ccc2c3c(cccc13)C(=O)N(CCN(C)C)C2=O", "growth": "-7.82% (active)"}
{"compound": "C=CC(=O)Nc1cccc(-c2nc(SC)nc(NCc3ccccc3)c2C#N)c1", "growth": "60%"}
{"compound": "COC(=O)c1cccc(NC(=O)c2ccc(-c3cccc(N)c3)o2)c1", "growth": "94.9%"}
{"compound": "N#Cc1c(-c2ccc(Cl)cc2)nc(N=Nc2c(O)[nH]c3ccc(Cl)cc23)nc1N1CCOCC1", "growth": "116%"}
{"compound": "N#CN1CCC[C@H]1C(=O)N1CCc2c(-c3[nH]nc4ncccc34)cccc21", "growth": "4.49% (active)"}
